These results are taken from the supplement of paper PMC8253809.

SMILES strings stand for the structures. Values joined by “and” are separate entries in the source; they are usually repeats but may differ in a detail not shown here. Equal entries are not always repeated.

For the first assay, the system named is DIPGX29 (H3.3 K27M diffuse intrinsic pontine glioma line). The assay is described as follows: growth inhibition (% activity, log2 RLU normalised to DMSO / staurosporine); higher = more growth inhibition. The following applies: 33 µM. Summed up:
(§1)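 The growth-inhibition value is the median over replicates. pHGG cell lines and H9-derived neural stem cells on Geltrex-coated 384-well plates received approved drugs by pin tool at a single final concentration of about 33 μM, in triplicate, for 7 days at 37 °C, 5% CO2. CellTiter-Glo luminescence was log2-transformed and normalised per plate to % activity between solvent and positive control wells.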
Regarding `Cc1ccc(NC(=O)c2ccc(CN3CCN(C)CC3)cc2)cc1Nc1nc(-c2cccnc2)cs1`, the growth inhibition was determined as 8.55%.

As to `CO[C@H]1C(=O)[C@]2(C)[C@@H](OC)C[C@H]3OC[C@@]3(OC(C)=O)[C@H]2[C@H](OC(=O)c2ccccc2)[C@]2(O)C[C@H](OC(=O)[C@H](O)[C@@H](NC(=O)OC(C)(C)C)c3ccccc3)C(C)=C1C2(C)C`, the growth inhibition came to 6.45%.

Regarding `C#C[C@]1(O)CC[C@H]2[C@@H]3CCc4cc(O)ccc4[C@H]3CC[C@@]21C`, the growth inhibition worked out at 0.982%.

Turning to `CN(C)c1ccc(C(=C2C=CC(=[N+](C)C)C=C2)c2ccc(N(C)C)cc2)cc1`, the growth inhibition was 39.6%.

As for `CN1CCN(c2c(F)cc3c(=O)c(C(=O)O)cn(CCF)c3c2F)CC1`, the growth inhibition came to 1.06%.

For the compound `CC(C)(C#N)c1cc(Cn2cncn2)cc(C(C)(C)C#N)c1`, the growth inhibition is 1.13%.

With `CNC(=O)c1ccccc1Sc1ccc2c(/C=C/c3ccccn3)n[nH]c2c1`, the growth inhibition was determined as 12.6%.

Take `Cc1ccccc1C(=O)Nc1ccc(C(=O)N2CCCC(O)c3cc(Cl)ccc32)c(C)c1` (stereo not drawn): the growth inhibition turned out to be 1.7%.

Consider `O=C(O)c1cc(=O)c2ccccc2o1`, for which the growth inhibition is -0.199%.

Turning to `CC[C@H](C)C(=O)O[C@H]1C[C@H](O)C=C2C=C[C@H](C)[C@H](CC[C@@H](O)C[C@@H](O)CC(=O)O)[C@H]21`, the growth inhibition was 1.52%.

As for `Cc1ccccc1C(OCCN(C)C)c1ccccc1` (stereo not drawn), the growth inhibition is -0.515%.

Regarding `CC(C)(Oc1ccc(Cl)cc1)C(=O)O`, the growth inhibition is -2.6%.

In the case of `C#C[C@]1(OC(C)=O)CC[C@H]2[C@@H]3CCC4=C[C@@H](OC(C)=O)CC[C@@H]4[C@H]3CC[C@@]21C`, the growth inhibition is 0.289%.

Turning to `CN1[C@@H]2CC[C@H]1CC(OC(=O)c1c[nH]c3ccccc13)C2` (stereo partly drawn), the growth inhibition came to 4.79%.

Turning to `Cc1ccccc1N1C(=O)c2cc(S(N)(=O)=O)c(Cl)cc2NC1C` (stereo not drawn), the growth inhibition was -2.6%.

On to `Cc1cc(NS(=O)(=O)c2ccc(N)cc2)no1`, for which the growth inhibition is -4.18%.

`COC(=O)C1=C(C)NC(C)=C(C(=O)OC2CCCN(Cc3ccccc3)C2)C1c1cccc([N+](=O)[O-])c1` (stereo not drawn): the growth inhibition was determined as 3.05%.

With `CC(C)/N=c1\cc2n(-c3ccc(Cl)cc3)c3ccccc3nc-2cc1Nc1ccc(Cl)cc1`, the growth inhibition stood at 12.5%.

Consider `O=C(OCC(O)CO)c1ccccc1Nc1ccnc2cc(Cl)ccc12` (stereo not drawn), for which the growth inhibition worked out at 0.939%.

As to `O=C(O)CSCC(=O)NC1CCSC1=O` (stereo not drawn), the growth inhibition was determined as 0.54%.

As for `C=C1CC[C@H](O)C/C1=C/C=C1\CCC[C@]2(C)[C@@H]([C@H](C)/C=C/[C@H](C)C(C)C)CC[C@@H]12`, the growth inhibition was found to be 3.21%.

As to `COC(=O)Nc1nc2cc([S+]([O-])c3ccccc3)ccc2[nH]1` (stereo not drawn), the growth inhibition was found to be 4.96%.

As to `CN(C)[C@@H](CCOc1cccc2ccccc12)c1ccccc1`, the growth inhibition came out at 10.6%.

For the compound `O=c1c(-c2ccc(O)cc2)coc2cc(O)cc(O)c12`, the growth inhibition was 0.891%.

In the case of `O=C1CCc2cc(OCCCCc3nnnn3C3CCCCC3)ccc2N1`, the growth inhibition came to 3.36%.

For `C[C@@](Cc1ccc(O)c(O)c1)(NN)C(=O)O`, the growth inhibition is -0.229%.

For the compound `CCc1ccc(CCOc2ccc(CC3SC(=O)NC3=O)cc2)nc1` (stereo not drawn), the growth inhibition was -2.15% and 0.83%.

As to `CC(C[N+](C)(C)C)OC(N)=O` (stereo not drawn), the growth inhibition is -2.19%.

For `CN(C)CCOc1ccc(/C(=C(/CCCl)c2ccccc2)c2ccccc2)cc1`, the growth inhibition was 2.43%.

Regarding `CCNC(=O)CCC/C=C\C[C@@H]1[C@@H](/C=C/[C@@H](O)CCc2ccccc2)[C@H](O)C[C@@H]1O`, the growth inhibition came to 0.795%.

For `CO[C@H]1O[C@@H]2O[C@@]3(C)CC[C@H]4[C@H](C)CC[C@@H]([C@H]1C)[C@@]24OO3`, the growth inhibition came to 0.229%.

For `N=C(N)NS(=O)(=O)c1ccc(N)cc1`, the growth inhibition stood at 1.78%.

Take `CNC[C@H](O)c1cccc(O)c1`: the growth inhibition came out at 0.744%.

Take `CC(C)(C)NCC(O)c1ccc(O)c(CO)c1` (stereo not drawn): the growth inhibition is -2.88%.

In the case of `C=C1[C@H](CO)[C@@H](O)C[C@@H]1n1cnc2c(=O)[nH]c(N)nc21`, the growth inhibition is -0.461%.

As to `CC(C)(C(=O)O)c1ccc(C(O)CCCN2CCC(C(O)(c3ccccc3)c3ccccc3)CC2)cc1` (stereo not drawn), the growth inhibition was -0.186%.

For the compound `NCCS`, the growth inhibition was -2.8%.

For the compound `CCCc1nn(C)c2c(=O)[nH]c(-c3cc(S(=O)(=O)N4CCN(C)CC4)ccc3OCC)nc12`, the growth inhibition was 0.246%.

Regarding `COC1C(O)CC(=O)OC(C)CC=CC=CC(OC2CCC(N(C)C)C(C)O2)C(C)CC(CC=O)C1OC1OC(C)C(OC2CC(C)(O)C(O)C(C)O2)C(N(C)C)C1O` (stereo not drawn), the growth inhibition stood at 0.981%.

The test system of a further assay is DIPGX37 (H3.3 K27M diffuse intrinsic pontine glioma line). The description is as above. The following applies: 33 µM. The procedure, abridged:
as §1
On to `Cc1ccc(NC(=O)c2ccc(CN3CCN(C)CC3)cc2)cc1Nc1nc(-c2cccnc2)cs1`, for which the growth inhibition was 4.57%.

For the compound `CO[C@H]1C(=O)[C@]2(C)[C@@H](OC)C[C@H]3OC[C@@]3(OC(C)=O)[C@H]2[C@H](OC(=O)c2ccccc2)[C@]2(O)C[C@H](OC(=O)[C@H](O)[C@@H](NC(=O)OC(C)(C)C)c3ccccc3)C(C)=C1C2(C)C`, the growth inhibition worked out at 5.31%.

`C#C[C@]1(O)CC[C@H]2[C@@H]3CCc4cc(O)ccc4[C@H]3CC[C@@]21C`: the growth inhibition is 1.91%.

`CN(C)c1ccc(C(=C2C=CC(=[N+](C)C)C=C2)c2ccc(N(C)C)cc2)cc1`: the growth inhibition came to 42.1%.

With `CN1CCN(c2c(F)cc3c(=O)c(C(=O)O)cn(CCF)c3c2F)CC1`, the growth inhibition is 4.17%.

With `CC(C)(C#N)c1cc(Cn2cncn2)cc(C(C)(C)C#N)c1`, the growth inhibition worked out at 0.615%.

With `CNC(=O)c1ccccc1Sc1ccc2c(/C=C/c3ccccn3)n[nH]c2c1`, the growth inhibition was determined as 6.36%.

For `Cc1ccccc1C(=O)Nc1ccc(C(=O)N2CCCC(O)c3cc(Cl)ccc32)c(C)c1` (stereo not drawn), the growth inhibition was found to be 2.36%.

For `O=C(O)c1cc(=O)c2ccccc2o1`, the growth inhibition was -0.128%.

Turning to `CC[C@H](C)C(=O)O[C@H]1C[C@H](O)C=C2C=C[C@H](C)[C@H](CC[C@@H](O)C[C@@H](O)CC(=O)O)[C@H]21`, the growth inhibition is -5.39%.

On to `Cc1ccccc1C(OCCN(C)C)c1ccccc1` (stereo not drawn), for which the growth inhibition turned out to be 0.826%.

On to `CC(C)(Oc1ccc(Cl)cc1)C(=O)O`, for which the growth inhibition is 1.37%.

With `C#C[C@]1(OC(C)=O)CC[C@H]2[C@@H]3CCC4=C[C@@H](OC(C)=O)CC[C@@H]4[C@H]3CC[C@@]21C`, the growth inhibition was 0.452%.

For the compound `CN1[C@@H]2CC[C@H]1CC(OC(=O)c1c[nH]c3ccccc13)C2` (stereo partly drawn), the growth inhibition turned out to be 5.76%.

In the case of `Cc1ccccc1N1C(=O)c2cc(S(N)(=O)=O)c(Cl)cc2NC1C` (stereo not drawn), the growth inhibition was found to be 0.236%.

As for `Cc1cc(NS(=O)(=O)c2ccc(N)cc2)no1`, the growth inhibition was -1.05%.

Consider `COC(=O)C1=C(C)NC(C)=C(C(=O)OC2CCCN(Cc3ccccc3)C2)C1c1cccc([N+](=O)[O-])c1` (stereo not drawn), for which the growth inhibition turned out to be 0.403%.

In the case of `CC(C)/N=c1\cc2n(-c3ccc(Cl)cc3)c3ccccc3nc-2cc1Nc1ccc(Cl)cc1`, the growth inhibition stood at 10.3%.

`O=C(OCC(O)CO)c1ccccc1Nc1ccnc2cc(Cl)ccc12` (stereo not drawn): the growth inhibition is 1.64%.

On to `O=C(O)CSCC(=O)NC1CCSC1=O` (stereo not drawn), for which the growth inhibition is -0.388%.

On to `C=C1CC[C@H](O)C/C1=C/C=C1\CCC[C@]2(C)[C@@H]([C@H](C)/C=C/[C@H](C)C(C)C)CC[C@@H]12`, for which the growth inhibition is 5.04%.

For `COC(=O)Nc1nc2cc([S+]([O-])c3ccccc3)ccc2[nH]1` (stereo not drawn), the growth inhibition amounted to 6.45%.

For `CN(C)[C@@H](CCOc1cccc2ccccc12)c1ccccc1`, the growth inhibition came to 0.861%.

`O=c1c(-c2ccc(O)cc2)coc2cc(O)cc(O)c12`: the growth inhibition was 2.29%.

Regarding `O=C1CCc2cc(OCCCCc3nnnn3C3CCCCC3)ccc2N1`, the growth inhibition worked out at 2.01%.

`C[C@@](Cc1ccc(O)c(O)c1)(NN)C(=O)O`: the growth inhibition was determined as 0.519%.

For `CCc1ccc(CCOc2ccc(CC3SC(=O)NC3=O)cc2)nc1` (stereo not drawn), the growth inhibition is -2.01% and 4.22%.

With `CC(C[N+](C)(C)C)OC(N)=O` (stereo not drawn), the growth inhibition amounted to 0.0509%.

Regarding `CN(C)CCOc1ccc(/C(=C(/CCCl)c2ccccc2)c2ccccc2)cc1`, the growth inhibition came to 1.15%.

Turning to `CCNC(=O)CCC/C=C\C[C@@H]1[C@@H](/C=C/[C@@H](O)CCc2ccccc2)[C@H](O)C[C@@H]1O`, the growth inhibition was 0.309%.

On to `CO[C@H]1O[C@@H]2O[C@@]3(C)CC[C@H]4[C@H](C)CC[C@@H]([C@H]1C)[C@@]24OO3`, for which the growth inhibition came out at 0.466%.

On to `N=C(N)NS(=O)(=O)c1ccc(N)cc1`, for which the growth inhibition is 3.55%.

Regarding `CNC[C@H](O)c1cccc(O)c1`, the growth inhibition was -0.539%.

For `CC(C)(C)NCC(O)c1ccc(O)c(CO)c1` (stereo not drawn), the growth inhibition was -1.32%.

Consider `C=C1[C@H](CO)[C@@H](O)C[C@@H]1n1cnc2c(=O)[nH]c(N)nc21`, for which the growth inhibition came out at 0.828%.

On to `CC(C)(C(=O)O)c1ccc(C(O)CCCN2CCC(C(O)(c3ccccc3)c3ccccc3)CC2)cc1` (stereo not drawn), for which the growth inhibition was -1.1%.

As to `NCCS`, the growth inhibition was -1.3%.

Take `CCCc1nn(C)c2c(=O)[nH]c(-c3cc(S(=O)(=O)N4CCN(C)CC4)ccc3OCC)nc12`: the growth inhibition is -4.11%.

In the case of `COC1C(O)CC(=O)OC(C)CC=CC=CC(OC2CCC(N(C)C)C(C)O2)C(C)CC(CC=O)C1OC1OC(C)C(OC2CC(C)(O)C(O)C(C)O2)C(N(C)C)C1O` (stereo not drawn), the growth inhibition was determined as 1.73%.
